Among the data in PubChem BioAssay (NCATS) are outcome and Potency values, retold here.

Inconclusive results are not listed. The source made the active and inactive calls. Unless noted, calls come from the whole dose curve; as a rule, active = well fitted curve in the direction sought with a large enough effect; inconclusive = small, poorly fitted or top-dose-only effect, or another doubt; inactive = no such curve, though single readings can be large; an effect the other way counts as inactive or inconclusive.

Test [1] relates to HEK293T. In words: qHTS assay to identify novel small-molecules to repurpose for Merkel cell carcinoma treatment (AID 1296009). Note: nearly all actives have a fitted effect of over 60% in size. The conditions noted are these: MCC and control cell lines, CellTiter-Glo viability, 72 h; at 44.8 µM (top of the series) unless noted. The method in brief: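 Cells were treated for 72 hr at 37 degree celsius with compounds in 8- or 11-point dose response. Viability was read by CellTiter-Glo luminescence, normalized to no-cell (cytotoxicity) and DMSO controls.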
(qHTS replaces the single test concentration by a dilution series.)

Test [2] can be described thus: Cytotoxicity counterscreen for inhibitors of SARS-CoV-2 cell entry (AID 1645845; calls by dose curve; note: nearly all actives have a fitted effect of over 50% in size). The conditions noted are these: cell viability (SARS-CoV-2 entry assay cells); series mostly up to 57.1 µM. An outline of the steps: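 HEK293-ACE2 cells (Expi293F stably expressing human ACE2) seeded overnight, then compound for 1 h plus 48 h at 37C. Viability as ATP content by luminescence; normalized to wells with cells and media-only wells.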
In general terms: Counterscreens check selectivity or assay interference.

Test [3] is described as follows: Confirmatory qHTS for VERO E6 Cytotoxicity Assay: Counterscreen for SARS-CoV-2 CPE Assay (AID 1508605; calls by dose curve; note: nearly all actives have a fitted effect of over 60% in size). The conditions noted are these: cell viability luminescence; series mostly up to 20 µM.
The nature of test [4]: Confirmatory qHTS for activators (rescue) of SARS-CoV-2 Cytopathic Effect (CPE) (AID 1508606; calls by dose curve; note: potency is the fitted concentration of half-maximal effect; nearly all actives have a fitted effect of over 70% in size). Conditions: Vero E6 SARS-CoV-2 CPE rescue, viability luminescence; series mostly up to 20 µM.
Test [5] can be described thus: qHTS to identify inhibitors of the type 1 interferon - major histocompatibility complex class I in skeletal muscle: primary screen against the NCATS Mechanism Interrogation Plate v5.0 (MIPE) Libary (AID 1347411). Note: nearly all actives have a fitted effect of over 65% in size. The conditions noted are these: iHSKM cells + IFN-b, HiBiT-tagged MHC-I luminescence, 24 h; series mostly up to 45.8 µM. The method in brief:
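Immortalized human myoblasts (C25cl48) with HiBit knocked into endogenous HLA-B*08:01 were stimulated with 4 ng/ml IFN-beta and given compounds in 11-point 1:3 titration from 46 uM. After 24 h at 37 C, lytic HiBiT luminescence was read.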

The nature of test [6]: OV-KATE Cancer Cell Toxicity qHTS against the NCATS CANVASS Library (AID 1347345). Conditions: OV-KATE cells viability, CellTiter-Glo luminescence, 72 h; series mostly up to 38.3 µM. An outline of the steps: (§1)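 Viability read-out: CellTiter-Glo luminescence after 72 h compound exposure at 37 °C/5% CO2. Cells plated at 1000/well, 4 h pre-incubation; 11-point titration. Bortezomib served as control.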

Test [7] in a line: HPAF-II Cancer Cell Toxicity qHTS against the NCATS CANVASS Library (AID 1347346). Note: nearly all actives have a fitted effect of over 55% in size. Conditions: HPAF-II viability, CellTiter-Glo ATP luminescence, 72 h; series mostly up to 38.3 µM. An outline of the steps: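 HPAF-II cells at 1000 cells/well were treated with an 11-point concentration series for 72 hours at 37 degrees C. Viability read by CellTiter-Glo luminescence.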
A short description of test [8]: UWB1.289 Cancer Cell Toxicity qHTS against the NCATS CANVASS Library (AID 1347347). Note: nearly all actives have a fitted effect of over 60% in size. Conditions: UWB1.289 viability, CellTiter-Glo luminescence, 72 h; series mostly up to 38.3 µM. An outline of the steps: as §1
Test [9] can be described thus: OV-SAHO Cancer Cell Toxicity qHTS against the NCATS CANVASS Library (AID 1347348). Note: nearly all actives have a fitted effect of over 55% in size. Conditions: OV-SAHO viability, CellTiter-Glo luminescence, 72 h; series mostly up to 38.3 µM. The method in brief:
as §1

A short description of test [10]: Panc-1005 Cancer Cell Toxicity qHTS against the NCATS CANVASS Library (AID 1347349). Note: nearly all actives have a fitted effect of over 60% in size. Conditions: Panc-1005 viability, CellTiter-Glo luminescence, 72 h; series mostly up to 38.3 µM. The method in brief:
as §1

The nature of test [11]: SW1088 Cancer Cell Toxicity qHTS against the NCATS CANVASS Library (AID 1347350). Note: nearly all actives have a fitted effect of over 75% in size. The conditions noted are these: SW1088 viability, CellTiter-Glo luminescence, 72 h; series mostly up to 38.3 µM. An outline of the steps: as §1
A short description of test [12]: U-118MG Cancer Cell Toxicity qHTS against the NCATS CANVASS Library (AID 1347351). Conditions: U-118MG viability, CellTiter-Glo luminescence, 72 h; series mostly up to 38.3 µM. An outline of the steps:
as §1

Test [13] is described as follows: COV-362 Cancer Cell Toxicity qHTS against the NCATS CANVASS Library (AID 1347352). Conditions: COV-362 viability, CellTiter-Glo luminescence, 72 h; series mostly up to 38.3 µM. The method in brief: (§2)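 Cells at 1000/well were given compound 4 h after plating in an 11-point series. Viability was read by CellTiter-Glo luminescence after 72 h at 37 degrees C.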
Test [14] in a line: UWB1.289-WTBRCA1 Cancer Cell Toxicity qHTS against the NCATS CANVASS Library (AID 1347354). The conditions noted are these: UWB1.289-WTBRCA1 viability, CellTiter-Glo luminescence, 72 h; series mostly up to 38.3 µM. An outline of the steps: as §2
Test [15] can be described thus: HPAF-II 24hr Apoptosis Induction qHTS against the NCATS CANVASS Library (AID 1347356). The conditions noted are these: HPAF-II caspase-3/7 Caspase-Glo luminescence; series mostly up to 46.1 µM. An outline of the steps:
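HPAF-II cells (500/well) exposed to compounds in 11-point series for 24 h at 37 degrees C; caspase-3/7 activity read by Caspase-Glo luminescence after 15 min at room temperature. Doxorubicin titration as control.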

Test [16] can be described thus: HPAF-II 12hr Apoptosis Induction qHTS against the NCATS CANVASS Library (AID 1347358). Conditions: HPAF-II caspase-3/7 Caspase-Glo luminescence; series mostly up to 46.1 µM. An outline of the steps: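 HPAF-II cells, 500/well in DMEM + 10% FBS, exposed 12 hours at 37 degrees C to compound (11-point). Caspase-Glo 3/7 added for 15 min at room temperature; luminescence reflects caspase-3/7 activity.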

Test [17] can be described thus: HEK293 24hr Apoptosis Induction qHTS against the NCATS CANVASS Library (AID 1347359). Conditions: HEK293 caspase-3/7 activation, Caspase-Glo luminescence; series mostly up to 46.1 µM. The method in brief:
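HEK293 cells, 500 per well, exposed to an 11-point compound series for 24 hours at 37 degrees C. Caspase 3/7 activity read by Caspase-Glo luminescence (DEVD substrate) after 15 min at room temperature.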

A short description of test [18]: HEK293 12hr Apoptosis Induction qHTS against the NCATS CANVASS Library (AID 1347361). The conditions noted are these: HEK293 caspase-3/7 Caspase-Glo luminescence; series mostly up to 46.1 µM. The method in brief: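 Cells are seeded, dosed with an 11-point compound series and incubated 12 hours. Caspase-3/7 activity is detected by luminescent DEVD-substrate reagent after 15 minutes at room temperature.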

Test [19] deals with NAD(P)H diaphorase (Clostridium kluyveri). As to the kind of experiment: Diaphorse counterscreen qHTS: Assay Interference Panel against the NCATS CANVASS Library (AID 1347362). The conditions noted are these: Diaphorase enzyme, resazurin to resorufin fluorescence; series mostly up to 57.5 µM. The method in brief: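 Clostridium kluyveri diaphorase in PBS + 0.01% Tween-20 preincubated 15 min with compounds. Resazurin and NADH then added for 5 min at room temperature in the dark; resorufin fluorescence read (ex 525, em 598).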

Test [20] deals with Luciferin 4-monooxygenase (Photinus pyralis) (UniProt P08659). In words: Firefly luciferase counterscreen qHTS: Assay Interference Panel against the NCATS CANVASS Library (AID 1347363). The conditions noted are these: purified firefly luciferase, luminescence inhibition, 5 min; series mostly up to 57.5 µM. An outline of the steps: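 Purified P. pyralis luciferase (0.04 ug/mL, 4x reagent) added to Tris-acetate buffer with 0.013 mM D-luciferin, 0.013 mM ATP and 13.3 mM Mg-acetate; compounds preincubated 15 min, then luminescence read after 5 min, RT.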
Sequence of Luciferin 4-monooxygenase (Photinus pyralis) (P08659 whole entry, looked up): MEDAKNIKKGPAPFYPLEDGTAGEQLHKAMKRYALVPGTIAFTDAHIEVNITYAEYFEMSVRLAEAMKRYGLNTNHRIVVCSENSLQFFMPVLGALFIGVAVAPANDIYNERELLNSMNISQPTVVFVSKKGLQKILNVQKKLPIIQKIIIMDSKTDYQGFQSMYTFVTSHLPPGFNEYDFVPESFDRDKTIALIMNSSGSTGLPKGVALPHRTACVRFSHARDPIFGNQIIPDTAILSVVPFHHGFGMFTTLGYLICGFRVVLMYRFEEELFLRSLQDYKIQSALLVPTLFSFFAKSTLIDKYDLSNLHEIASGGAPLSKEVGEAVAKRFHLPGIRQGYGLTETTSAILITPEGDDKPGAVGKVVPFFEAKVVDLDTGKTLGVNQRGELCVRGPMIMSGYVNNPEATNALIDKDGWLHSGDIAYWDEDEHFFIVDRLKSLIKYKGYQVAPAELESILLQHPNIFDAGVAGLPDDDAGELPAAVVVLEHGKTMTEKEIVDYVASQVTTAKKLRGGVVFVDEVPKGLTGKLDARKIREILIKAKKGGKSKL

In the case of `Nc1ncnc2c1ncn2[C@@H]1O[C@@H]2COP(O)(=S)O[C@H]2[C@H]1O` (some centres not stated), the outcome in [1] is “inactive [at 9.27 µM]”.
Turning to `CN1CCC2=C(C1)c1ccccc1Cc1ccccc12`, in test [2], the Potency entry was “inactive”.
For `CCC1C2CC3C4N(C)c5ccccc5C45CC(C2C5O)N3C1O` (configuration not stated), the result in [1] was inactive.
In the case of `CN1CCCCC1Cn1cc(C(=O)c2cc([N+](=O)[O-])ccc2I)c2ccccc21` (configuration not stated), the Potency entry in test [3] was “inactive”. In [4], the Potency was 10 µM (active).
In the case of `COc1cc(C(=O)N2CC[C@@H](O)[C@@H](N)C2)cc2nc(-c3cc4ccccc4n3CC3CC3)n(C)c12`, the Potency result in test [5] and in [2] was “inactive” each time.
Take `COc1ccc2c(c1)c(CCN(C)C)cn2S(=O)(=O)c1ccccc1`: the Potency entry in test [3] was “inactive”.
Take `CN1C(=O)[C@]23CC4C(C)(C)[C@@]5(C[C@@]41CN2CC[C@@]3(C)O)C(=O)Nc1c5ccc2c1OC=CC(C)(C)O2` (some centres not stated): the Potency result in [6], in [7], in test [8], in test [9], in [10] and in test [11] was “inactive” throughout. Moreover, the Potency entry in test [12], in test [13], in [14], in test [17] and in test [18] was “inactive” in each case. Besides, the outcome in [15], in test [16], in test [19] and in [20] was inactive.
As to `C/C=C1/CN2CC[C@]34C(=Nc5ccccc53)[C@@H]2C[C@@H]1[C@H]4C(=O)OC`, the Potency entry in [6], in test [7], in test [8], in [9], in test [10] and in test [11] was “inactive” each time. For the same compound, the Potency entry in test [12], in [13], in test [14], in test [17] and in [18] was “inactive” each time. The outcome in [15], in [16], in test [19] and in [20] was inactive.
On to `C/C=C(\C)C(=O)O[C@H]1CC2C(=C1C)[C@H]1OC(=O)[C@](C)(O)[C@]1(O)[C@H](OC(=O)CCC)C[C@@]2(C)OC(C)=O` (some centres not stated), for which the Potency in test [4] is 2.2 µM (active).
On to `CN1CN(c2ccccc2)C2(CCN(CCCC(=O)c3ccc(F)cc3)CC2)C1=O`, for which the Potency entry in [3] is “inactive”. For the same compound, the Potency in test [4] is 7.08 µM (active).
Turning to `Cc1ncc(OC[C@@]2(c3cccc(F)c3)C[C@H]2C(=O)Nc2ccc(F)cn2)c(C)n1`, the Potency result in test [5] and in test [2] was “inactive” each time.
`COc1ccc(CCNCc2ccc(OC)c3ccccc23)cc1`: in [3], the Potency entry was “inactive”. For the same compound, the Potency in test [4] is 11.2 µM (active).
Take `NC(=O)[C@@H](CC1CC1)[C@@H](CCC(F)(F)F)C(=O)N[C@H]1N=C(c2ccccc2)c2cccc(F)c2NC1=O`: the Potency entry in test [5] and in test [2] was “inactive” in each case.
